Source: PubChem BioAssay (National Center for Advancing Translational Sciences (NCATS))
The full list was thinned out, with hits kept by preference.
Pf Dd2 growth: inhibitors of Plasmodium falciparum Dd2 growth. P. falciparum Dd2 growth, SYBR Green, 72 h. AID 1347417. 4.3% of 120,000 active. Potency, µM (highest dose often 28.9 µM), without a hit: at the top dose activity, negative = inhibition, usual class: inhibitors; active = well fitted inhibition curve with a large enough effect;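 also: plate controls were DMSO vehicle for no effect and reference drug for full effect; nearly all actives have a fitted effect of over 65% in size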
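Readout: SYBR Green fluorescence, 485 nm excitation, 535 nm emission, after ~16 h lysis at 37C. Before that, Dd2-infected red cells (2.5% hematocrit) grew 72 h with compound, 29 uM top final concentration.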
An asterisk follows results filed as active; i = inactive; [ ] = remark or other dose. Potency is read from the fitted curve at half-maximal effect.

SMILES | Pf Dd2 growth
COCCNc1nc2cc(C(=O)N3CC[C@H]4CNC[C@H]43)ccc2n1C | 17.4%
O=C(Nc1ccc(Cl)c(-c2nc3ccccc3o2)c1)c1ccc(-c2cccc([N+](=O)[O-])c2)o1 | -12.2%
CC(C)(C)c1nc(C(=O)NCCc2ccc(Cl)cc2)n2ccncc12 | 2.24µM*
CN1C[C@@H](NC(=O)c2cnccn2)C[C@H]1c1nc(-c2ccc(OC(F)(F)F)cc2)no1 | 14.1µM*
CC(=O)Nc1ccc(NC(=O)c2ccc3c(c2)N(Cc2cccc(Cl)c2)C(=O)c2ccccc2S3=O)cc1 (stereo not given) | 11.2µM*
CS(=O)(=O)N[C@H]1[C@H](O)[C@H](O)C[C@@H]1c1ccccc1 | -5.9%[44.1 µM]
COc1ccc(-c2noc([C@@H]3CCCN3C(=O)Cc3ccccc3C)n2)cc1OC | -0.9%
CN(C)C(=O)C1CCc2nnc(C3CCN(C(=O)c4ccc(Cl)cc4Cl)CC3)n21 (stereo not given) | 21.8%
OCc1cccc(-c2ccc3ncc(Nc4cccc(C(F)(F)F)c4)n3n2)c1 | -20.3%[44.1 µM]
CCCN1CCN(C(=O)Cn2nc(C)c3sc(-c4ccccc4)nc3c2=O)CC1 | -7.6%
Cc1nn(CCC#N)c(C)c1[C@@H]1C=C[C@@H](NC(=O)Nc2ccc(Cl)cc2)C1 | i
COc1ccc2c(c1)nc1n2[C@@H](CNC2CCOCC2)COC1 | 2.6%[44.1 µM]
CCOC(=O)C1CCCN(c2ncnc3c2cnn3-c2ccc(C)c(Cl)c2)C1 (stereo not given) | 62.1%
COc1cccc(CN2CCOC3CCN([S+](=O)([O-])c4ccccc4C)CC3C2=O)c1 (stereo not given) | i
O=c1c2c(CO)c(-c3ccccc3)nn2ccn1Cc1ccc(Br)cc1 | i
CCCN(C(=O)c1nn(-c2ccc(OC)c(Cl)c2)c(=O)c2c1c1ccccc1n2C)c1ccccc1F | 4.2%
COc1ccc(CNC(=O)c2cc(-c3ccc(C)cc3)nc3n[nH]c(-c4ccc(Br)cc4)c23)cc1 | 73.7%
COc1ccc(CNC(=O)N2CCCCCNC(=O)[C@@H]3CCCC[C@@H]32)cc1 | -16.2%
COc1ccc(NC(=O)N2C[C@@H]3C[C@H](C2)c2c(NC(=O)c4cncnc4)ccc(=O)n2C3)cc1 | i
CC(C)CS(=O)(=O)N[C@@H]1C[C@H](Cn2cc(CN(C)C)nn2)[C@@H](O)[C@H]1O | 15.6%[44.1 µM]
COc1cc(NC(=O)Cn2cc(S(=O)(=O)c3ccccc3)c(=O)c3ccccc32)cc(OC)c1 | i
CSc1nc(Nc2cccc(C)c2)c(C#N)c(-c2ccccc2)n1 | 1.8%
O=C(CCc1conc1-c1cccc(F)c1)NC1CCCCCC1 | -12.8%
FC(F)(F)CN1C2CCC1CN(c1ccc(C(F)(F)F)cn1)C2 | 26.6%
Cc1ccc(C(=O)c2cn(Cc3ccccc3)c3ccccc3c2=O)cc1 | i
SMILES | Pf Dd2 growth
CC(C)=CCn1c(-c2cc(C)oc2C)cn2cc(C(=O)N3CCCC3C)nc2c1=O (stereo not given) | 8.91µM*
COc1ccc(CN2Cc3[nH]nc(-c4ccccc4)c3CC2=O)cc1 | -16.7%[44.1 µM]
COc1ccc2cc1Nc1ccc(cc1)C[C@H](NCc1cccc(C(=O)O)c1)C(=O)N(C)[C@H](C(=O)Nc1ccccc1OCc1ccccc1)C2 | 2µM*
O=c1c(S(=O)(=O)c2ccc(Cl)cc2)cn(Cc2ccc(F)cc2)c2ccc(F)cc12 | 11.2µM*
COC(=O)c1c(NC(=O)c2ccc(S(=O)(=O)N(C)C3CCCCC3)cc2)sc2c1CCN(C)C2 | 8.91µM*
CCNC(=O)c1n[nH]c2c1CN(C(=O)c1cccc(OC(F)(F)F)c1)CC2 | 1.6%
COCC[C@]1(O)CCN(C(=O)COc2ccc3c(c2)OCO3)C[C@H]1C | -8.1%
Cc1ccsc1C(=O)N1CCc2onc(-c3ccc(F)c(F)c3)c2C1 | -15.0%
O=C(CCc1ccccc1)NCCC1CCN(C(=O)Nc2ccccc2)CC1 | i
O[C@H]1[C@H](NCC2CCCC2)[C@@H](c2ccccc2)C[C@H]1O | 1.78µM*
O=C(Nc1ccc(F)cc1)N[C@H]1[C@H](O)[C@@H](N2CCCCC2)[C@@H]2OC[C@H]1O2 | -13.9%[44.1 µM]
O=C(Cc1ccccc1)N1Cc2ccccc2CC2(CCCN2Cc2ccncc2)C1 (stereo not given) | 8.91µM*
CCN1CCN(C(=O)CC2Sc3ncccc3N(CC)C2=O)CC1 (stereo not given) | 8.5%
Cc1nc(CN2C(=O)OC3(CCN(C(=O)c4scnc4C)CC3)C2(C)c2ccccc2)cs1 (stereo not given) | i
COc1ccc(-c2nc3scc(CCNS(=O)(=O)c4ccc(Oc5ccccc5)cc4)n3n2)cc1 | -15.8%
Cc1cc(C(=O)N2CCCC3(COc4ccccc4S(=O)(=O)N3)C2)no1 (stereo not given) | 1.8%
O=C(O)Cn1nc(C2CC2)nc1CCCN1CCCC1=O | -1.7%
CC(C)CNC(=O)c1ccc(CN2C(=O)NC3(CCS(=O)(=O)CC3)C2=O)cc1 | i
CN1CCCN(S(=O)(=O)c2cccc(Cl)c2)c2ccccc21 | 11.2µM*
COC(=O)c1cc2sccc2n1Cc1ccc(F)cc1 | i
C[S+](=O)([O-])N1CCC2(CC1)C(=O)NN=C2C1CC1 | 8.5%[44.1 µM]
CN1CC2(CCN(Cc3ccccn3)CC2)CC1C(=O)N1CCOCC1 (stereo not given) | -0.6%
Cc1cccc(CNC(=O)C2CCCCC(=O)N2)c1 (stereo not given) | -14.6%
Cc1cc(C)c(CN2CCCC23Cc2ccccc2CNC3=O)c(C)c1 (stereo not given) | -4.6%
COC(=O)C1=CN(CC(=O)NCc2ccc(OC)cc2)S(=O)(=O)N=C1C | 22.8%
SMILES | Pf Dd2 growth
NC(=O)c1cccc(CN2CCC3(Cc4ccccc4N(C(=O)C4CCCC4)C3)C2)c1 (stereo not given) | -22.9%
Cc1ccc(CNC(=O)N2CCCCCCN(C)C(=O)[C@@H]3CCC[C@@H]32)cc1 | -9.8%
CCn1ncc(N2CCC(NC(=O)Cc3ccccc3F)CC2)cc1=O | -29.2%
Cc1ccc(C(=O)N2C(C(=O)NCC(C)C)COC23CCN(C(=O)c2cccc(Cl)c2)CC3)cc1 (stereo not given) | 10µM*
CCC1=Nc2cc(C(=O)NCc3ccc(F)cc3)ccc2Sc2ccc(C)cc21 | 5.62µM*
Cc1ccc(-n2c(C)cc(C(=O)C(=O)Nc3ccccc3)c2C)c(C)c1 | 5.01µM*
COc1ccccc1C(=O)N1CCC2(CC1)c1nccn1-c1ccccc1CN2C | i[5.79 µM]
O=C(NCCF)c1cccc(S(=O)(=O)NCCCc2ccncc2)c1 | 1.2%
Cn1nc(-c2ccc3ccccc3c2)cc1[C@H]1CN2CC[C@H]1C[C@@H]2CNC(=O)COc1ccccc1 | -12.5%
CCNC(=O)NC[C@H]1C[C@@H]2CCN1C[C@@H]2c1cc(-c2ccc(OC)c(OC)c2)nc(C)n1 | -19.7%
CN1CCN(c2cc(=O)c3ccnc(-c4ccnn4C)c3o2)CC1 | -18.5%[44.1 µM]
COc1ccc(CCNC(=O)c2ccc3c(c2)N(Cc2cccc(C)c2)C(=O)c2ccccc2S3(=O)=O)cc1OC | i
O=C1Nc2ccccc2O[C@H]2C[C@@H]1N(C(=O)NCc1ccccc1)C2 | -11.4%[44.1 µM]
CCOc1ccccc1C(=O)NC1CCN(c2cnn(C)c(=O)c2)CC1 | -5.4%
O=C(NCc1ccc(F)cc1)c1cc(-c2cnccc2Cl)c2cccn2n1 | 8.91µM*
CC(C)NC(=O)C1CCN(C(=O)c2cc3sccc3n2Cc2ccc(Cl)cc2)CC1 | 11.2µM*
COC(=O)CNC(=O)c1cc(-c2ccc(Cl)cc2Cl)nc2c1cnn2C | 5.4%
